Experimental findings from PubChem BioAssay AID2551 (National Center for Advancing Translational Sciences (NCATS), 2010) are described below.

The whole screen tested about 310,000 compounds, of which about 17,000 (5.5%) were called active. Inconclusive results (about 11%) are left out. This excerpt belongs to a sample that is enriched for actives. Values without a mark were called inactive. The call rests on the fitted dose curve; in most records, active means well fitted inhibition curve with a large enough effect; inconclusive means small, poorly fitted or top-dose-only effect, or effect the other way; inactive means no such curve, though single readings can be large or run the other way.
On the % scale 0 is the no-effect control and ±100 the full control effect; potency means the concentration at half of the fitted maximal effect.

For the test, the target named is Nuclear receptor ROR-gamma (Mus musculus) (UniProt P51450). The experiment in a line: qHTS for inhibitors of ROR gamma transcriptional activity. Further: nearly all actives have a fitted effect of over 60% in size. As to conditions: Drosophila S2 Gal4-RORgamma UAS-luciferase reporter, 20 h; series mostly up to 53.6 µM; activity change, negative = inhibition: at the top concentration. Summed up: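 Drosophila S2 cells stably expressing Gal4-DBD/mouse RORγ fusion under metallothionein promoter plus UAS-luciferase; compound 1 h, then 700 uM CuSO4 induction for 20 h at ambient temperature; inhibition read as reduced luminescence.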
Chain of Nuclear receptor ROR-gamma (Mus musculus) (P51450 whole entry, looked up, the tested form may be a part): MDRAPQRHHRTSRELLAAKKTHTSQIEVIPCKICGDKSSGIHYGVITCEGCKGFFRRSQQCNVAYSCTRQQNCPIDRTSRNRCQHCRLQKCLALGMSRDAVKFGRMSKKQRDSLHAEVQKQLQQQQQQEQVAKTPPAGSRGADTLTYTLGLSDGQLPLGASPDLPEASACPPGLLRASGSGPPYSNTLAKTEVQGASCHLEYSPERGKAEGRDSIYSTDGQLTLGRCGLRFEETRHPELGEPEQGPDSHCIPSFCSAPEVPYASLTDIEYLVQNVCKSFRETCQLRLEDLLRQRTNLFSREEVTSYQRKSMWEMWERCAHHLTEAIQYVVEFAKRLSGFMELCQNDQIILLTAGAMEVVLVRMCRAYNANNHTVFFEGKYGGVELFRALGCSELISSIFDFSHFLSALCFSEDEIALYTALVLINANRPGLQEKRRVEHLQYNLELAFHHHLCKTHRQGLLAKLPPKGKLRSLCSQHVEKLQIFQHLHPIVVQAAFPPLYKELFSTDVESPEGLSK
On the technique in general: In qHTS, concentration-response curves come from the screen itself.
Turning to `Cc1ccc(NC(=O)[C@H](Cc2ccccc2)NC(=O)C2CCNCC2)cc1`, the “activity change, negative = inhibition” value was -23.8%.
Regarding `CC(NC(=O)Nc1ccccc1)C(c1cccs1)N1CCN(c2ccccc2)CC1` (centres undefined), the “activity change, negative = inhibition” value is -10.2%.
For `CCOc1cc(NC(=O)Nc2ccccc2)c(OCC)cc1NC(=O)CC`, the “activity change, negative = inhibition” value was 40.9%.
As for `CCOc1ccccc1/C=N/NC(=O)CNC(=O)COc1ccccc1`, the “activity change, negative = inhibition” value was 12.2%.
The same measure, in the same setting: under `COc1ccc(C(=O)NC2CC(C)(C)Cc3c2cnn3-c2ccccc2)c(OC)c1` (centres undefined) stands 18.6%.
With `CC(C(=O)NC1CCCCC1)N1C(=O)c2cccc3cccc1c23` (centres undefined), the “activity change, negative = inhibition” value was 3.12%.
Consider `COc1cccc(N(CC(=O)NCc2ccccc2)C(=O)CCC(=O)Nc2nccs2)c1`, for which the “activity change, negative = inhibition” value is -25.1%.
Turning to `Cc1cc(/C=N/Nc2ccc([N+](=O)[O-])cn2)c(C)n1-c1cccc(C(=O)O)c1`, the “activity change, negative = inhibition” value is 18.9%.
In the case of `Cc1cccc(C(=O)Nc2ccccc2N2CCN(c3ccc(F)cc3)CC2)c1`, the “activity change, negative = inhibition” value was 11.7%.
Turning to `CCC(=O)Nc1ccc(C(=O)Nc2ccc3c(c2)C(=O)N(CC2CCCO2)C3=O)cc1` (centres undefined), the “activity change, negative = inhibition” value is -9.45%.
As for `CCOc1ccccc1/C=N/Nc1nc2ccccc2o1`, the Potency was 6.31 µM (active).
On to `CN(CC1CCCO1)S(=O)(=O)c1ccc(C(=O)Nc2ccc(F)cc2)cc1` (centres undefined), for which the “activity change, negative = inhibition” value is 17.2%.
Turning to `Cn1c(CCN2CCCC2)nc2cc(NS(=O)(=O)c3ccccc3)ccc21`, the “activity change, negative = inhibition” value was -26.1%.
The same measure, in the same setting: with `Clc1ccccc1-c1cc(NCCN2CCOCC2)ncn1` the figure was -6.31%.
Turning to `CC(C)c1cc(C(=O)N/N=C/c2ccoc2)c(O)c(C(C)C)c1`, the Potency is 5.62 µM (active).
Regarding `CC1=C(C(N)=O)C(c2ccc(F)cc2)n2nc(CCCO)nc2N1` (centres undefined), the “activity change, negative = inhibition” value was -6.31%.
As for `CC(=O)Nc1ccc(N2C(=O)C3C4C=CC(CC4)C3C2=O)cc1` (centres undefined), the “activity change, negative = inhibition” value is 7.84%.
Take `Cn1cnc2c1c(=O)n(Cc1ccccc1C#N)c(=O)n2C`: the “activity change, negative = inhibition” value was -22%.
`CN(C)c1ccnc(Nc2ccc(F)cc2)c1C#N`: the “activity change, negative = inhibition” value is -2.79%.
For `COC(=O)c1sc(-c2ccc(C(C)(C)C)cc2)cc1NC(=O)/C=C/C(=O)O`, the Potency was 12.6 µM (active).
Regarding `Cc1[nH]c2ccc(S(N)(=O)=O)cc2c1C`, the activity change, negative = inhibition is -1.39% [at 10 µM].
As for `CC(=O)c1ccc(NC(=O)c2sc3nc4n(c(=O)c3c2C)CCCCC4)cc1`, the “activity change, negative = inhibition” value was 34.7%.
Consider `Cc1nc2ccccc2nc1N/N=C/c1ccc(O)cc1O`, for which the Potency is 11.2 µM (active).
Regarding `COc1cccc(CNC(=O)COc2cc(O)c3c(c2)OC(C)(C)CC3=O)c1`, the “activity change, negative = inhibition” value is 4.48%.
Regarding `COc1ccc2c(c1)SC(C)CC2=O` (centres undefined), the “activity change, negative = inhibition” value is -11.9%.
As for `S=C(NCCc1ccccc1)NCC1CCCO1` (centres undefined), the Potency is 12.6 µM (active).
For `COc1cc(C)cc(CN2CCC(Cc3ccccc3)CC2)c1O`, the “activity change, negative = inhibition” value is -18.5%.
For `Cc1ccn2c(c1)nc(=O)c1cc(S(=O)(=O)N3CCC(C)CC3)ccc12`, the “activity change, negative = inhibition” value was -1.5%.
Turning to `Cc1c(CN2CC[C@@H](N3CCN(c4ccccn4)CC3)[C@H](O)C2)[nH]c2ccc(F)cc12`, the “activity change, negative = inhibition” value was 10.1%.
As for `O=C(COc1ccc(Cl)cc1)Nc1ccccc1CO`, the “activity change, negative = inhibition” value is 42.9%.
As to `Cc1nn(Cc2ccc(C(=O)N3N=C(C(F)F)CC3(O)C(F)F)cc2)c(C)c1[N+](=O)[O-]` (centres undefined), the Potency was 12.6 µM (active).
Turning to `COc1cccc2c(C)c(C(=O)O)[nH]c12`, the Potency is 2 µM (active).
Turning to `Cc1ccc2nc(-c3ccc(NC(=O)c4cccnc4)cc3)oc2c1`, the Potency is 20 µM (active).
`NS(=O)(=O)c1ccc(NC(=S)N2CCCC2)cc1`: the “activity change, negative = inhibition” value is -8.65%.
Consider `COc1cc(OC)c(NS(=O)(=O)c2cn(C)cn2)cc1Cl`, for which the “activity change, negative = inhibition” value is -31.2%.
`Cn1c(CCCOc2ccc(Cl)cc2Cl)n[nH]c1=S`: the Potency is 6.31 µM (active).
With `COc1ccc(S(=O)(=O)Nc2ccc(O)c(Sc3nc4ccccc4s3)c2)cc1`, the activity change, negative = inhibition is 1.49% [at 10 µM].
With `CC(=O)N1CCOc2ccc(S(=O)(=O)N3CCN(c4cccc(C(F)(F)F)c4)CC3)cc21`, the “activity change, negative = inhibition” value is 30.8%.
Same read-out and setting: with `O=C(CCCc1ccccc1)NCc1ccccc1` the figure was 16.2%; with `CN(Cc1c(F)cccc1Cl)S(=O)(=O)c1cccs1`, -26.5%; with `Cc1cccc(N(Cc2ccccc2)C(=O)c2ccccc2F)c1`, 2.6%.
Same read-out and setting: under `Oc1c(Br)cccc1/C=N/Nc1c(F)c(F)c(F)c(F)c1F` stands 21.4%.
Regarding `CCOC(=O)c1sc(NC(=O)c2sc(C)nc2C)nc1C`, the “activity change, negative = inhibition” value is -27%.
In the case of `O=C(N/C(=C/c1ccc(Cl)cc1)C(=O)N1CCCCC1)c1ccco1`, the “activity change, negative = inhibition” value was -18.8%.
The same measure, in the same setting: with `Cc1cccc(NC(=O)Nc2ccc(OCc3ccccc3)cc2)n1` the figure was 13.7%; with `O=C(Cc1cccc2ccccc12)NCCC1=CCCCC1`, 11.1% [at 10 µM]; with `Cc1ccc(NC(=O)C(=O)NCc2ccco2)c(C)c1`, 18.4%.
The same measure, in the same setting: with `N#Cc1c(-c2ccccc2)nc(SCc2cccc(C(F)(F)F)c2)[nH]c1=O` the figure was -5.35%.
As for `Cc1nn(C)cc1S(=O)(=O)N1CCN(c2ccc(F)cc2)CC1`, the “activity change, negative = inhibition” value is -15.6%.
For `C=CCC1=C/C(=C\c2c(N)n3nc(CC(=O)N4CCOCC4)sc3nc2=O)C=C(OC)C1=O`, the “activity change, negative = inhibition” value was 20.9%.
`O=C(CN1CCN(c2ccc(F)cc2)CC1)Nc1ccccc1`: the “activity change, negative = inhibition” value is -3.12%.
With `COC(=O)c1ccc(S(=O)(=O)N2CCc3ccccc3C2)cc1`, the “activity change, negative = inhibition” value was 5.76%.
With `O=Cc1cn(Cc2ccccc2)nc1-c1cccnc1`, the “activity change, negative = inhibition” value was 31.5%.
As to `O=C1C=C(c2ccc(Cl)cc2)C(=O)N1Nc1ccccc1`, the Potency was 7.08 µM (active).
